Results published in PubChem BioAssay (NCATS).
Where “and” joins values, the source holds several entries; their conditions need not be identical. Equal values may be shown once. Results filed as inconclusive are left out. Calls of active or inactive are those of the source. Unless noted, the call rests on the fitted dose curve; in most records, active means well fitted curve in the direction sought with a large enough effect; inconclusive means small, poorly fitted or top-dose-only effect, or another doubt; inactive means no such curve, though single readings can be large; an effect the other way counts as inactive or inconclusive.

Tests used:
[1] = AP1 Signaling Pathway (AID 357; active means well fitted curve in either direction with a large enough effect, not every such curve was filed as active;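 further: ME-180 reporter cells stimulated with EGF at its EC50 level; on the % scale 0 is the no-effect control and ±100 the full control effect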); conditions: ME-180 AP-1-bla reporter, EGF-induced, beta-lactamase ratio, 5 h
Method in brief: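 Read-out was the 460nm/530nm emission ratio (excitation 405nm) after CCF4 loading for 2.5 hours at room temperature. Cells carried an AP-1-driven beta-lactamase reporter, were stimulated with EC50 EGF plus compound for 5 hours, and AC50 values came from titrations.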

[2] = target: Cytochrome P450 1A2 (Homo sapiens) (UniProt P05177); assay: p450-cyp1a2 (AID 410; calls by dose curve;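 further: -100% = full effect of reference inhibitor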); conditions: recombinant CYP1A2, luciferin-ME demethylation, luminescence; series mostly up to 57 µM
Chain of Cytochrome P450 1A2 (Homo sapiens) (P05177 whole entry, looked up): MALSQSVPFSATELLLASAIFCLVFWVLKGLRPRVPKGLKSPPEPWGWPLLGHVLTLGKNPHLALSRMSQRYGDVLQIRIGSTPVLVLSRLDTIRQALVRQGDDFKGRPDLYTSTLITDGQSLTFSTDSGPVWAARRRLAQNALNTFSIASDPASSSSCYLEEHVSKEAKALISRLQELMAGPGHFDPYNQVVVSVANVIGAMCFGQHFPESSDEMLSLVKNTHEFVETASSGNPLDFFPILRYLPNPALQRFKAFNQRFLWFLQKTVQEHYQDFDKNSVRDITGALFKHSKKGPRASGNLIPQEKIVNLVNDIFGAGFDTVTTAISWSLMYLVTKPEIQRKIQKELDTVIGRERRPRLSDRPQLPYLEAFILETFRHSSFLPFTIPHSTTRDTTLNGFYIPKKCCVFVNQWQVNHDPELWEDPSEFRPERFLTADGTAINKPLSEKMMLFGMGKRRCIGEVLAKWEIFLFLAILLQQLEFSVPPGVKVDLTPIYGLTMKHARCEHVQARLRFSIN
Method in brief: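 Human CYP1A2 (20nM) demethylated Luciferin-ME at its Km (100uM) in 100mM KPO4. After 10 min compound preincubation, NADPH regeneration ran the reaction 60 min at room temperature. Luciferin was read by luminescence, normalized to 57 uM furafylline.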

[3] = Stat Signaling Pathway (AID 446; active means well fitted curve in either direction with a large enough effect, not every such curve was filed as active;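 further: ME-180 cervical cancer cells given 40 pM IL-6 alongside compound; SIE-controlled beta-lactamase reporter measured as 460/530 nm FRET emission ratio; on the % scale 0 is the no-effect control and ±100 the full control effect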); conditions: ME-180 SIE beta-lactamase reporter, IL-6 stimulated, 5 h
Method in brief: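 Screening format detects activators and inhibitors alike: ME-180 SIE-bla cells stimulated at 40 pM IL-6 for 5 hrs with compound, then dual-emission beta-lactamase read at 405 nm excitation.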

[4] = target: Mitogen-activated protein kinase 10 (Mus musculus) (UniProt Q61831); assay: JNK3 AlphaScreen Assay (AID 530; active means well fitted curve in either direction with a large enough effect, not every such curve was filed as active;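 further: kinase came from lysate of stimulated human HepG2 cells; signal reports phosphorylation of biotinylated GST-cJun 1-79 at Ser73 with 10 µM ATP; on the % scale 0 is the no-effect control and ±100 the full control effect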); conditions: JNK3 lysate, c-Jun phosphorylation; series mostly up to 57.1 µM
Method in brief: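 JNK3 came from HepG2 lysates pre-activated with IL-1beta and TNF-alpha and phosphorylated biotinylated GST-cJun (1-79) at 10 uM ATP, pH 7.6, room temperature. Compounds were titrated. AlphaScreen signal used anti-phospho-cJun (Ser73) antibody.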

[5] = target: 3',5'-cyclic-AMP phosphodiesterase 4B (Homo sapiens) (UniProt Q07343); assay: qHTS Assay for Inhibitors of PDE-IV (AID 607; active means well fitted activation curve with a large enough effect in the main read-out, with a control signal flat, not every such curve was filed as active; further: % of control where 0% means no effect); conditions: HEK293 ACTOne CNG channel cells, membrane potential fluorescence; series mostly up to 22.9 µM
Chain of 3',5'-cyclic-AMP phosphodiesterase 4B (Homo sapiens) (Q07343 whole entry, looked up): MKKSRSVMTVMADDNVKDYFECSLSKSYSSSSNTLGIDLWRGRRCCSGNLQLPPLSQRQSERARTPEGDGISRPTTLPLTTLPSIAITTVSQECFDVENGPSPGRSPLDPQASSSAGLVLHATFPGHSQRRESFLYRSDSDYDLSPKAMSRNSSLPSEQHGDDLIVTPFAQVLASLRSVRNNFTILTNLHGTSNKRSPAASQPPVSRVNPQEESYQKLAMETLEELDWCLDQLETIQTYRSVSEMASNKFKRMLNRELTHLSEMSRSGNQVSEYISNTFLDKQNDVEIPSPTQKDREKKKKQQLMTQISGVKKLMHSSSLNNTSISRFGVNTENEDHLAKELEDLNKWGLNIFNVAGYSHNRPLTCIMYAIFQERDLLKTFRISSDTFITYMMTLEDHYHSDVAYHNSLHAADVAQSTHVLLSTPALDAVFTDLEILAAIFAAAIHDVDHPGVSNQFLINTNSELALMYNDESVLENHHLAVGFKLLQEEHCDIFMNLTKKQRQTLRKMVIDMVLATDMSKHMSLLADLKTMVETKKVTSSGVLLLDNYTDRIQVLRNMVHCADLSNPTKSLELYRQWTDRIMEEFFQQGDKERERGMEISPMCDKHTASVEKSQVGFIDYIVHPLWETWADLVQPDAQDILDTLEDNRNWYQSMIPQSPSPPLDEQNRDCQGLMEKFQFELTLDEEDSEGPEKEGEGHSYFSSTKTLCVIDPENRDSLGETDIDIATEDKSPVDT
Method in brief: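 The readout is membrane depolarisation from a cAMP-sensing CNG channel, detected with a potential dye at ex 535/em 590. Cells were HEK293-derived (endogenous PDE-IV) at 1000 cells/well, titrated up to 22.9 uM final.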

[6] = target: alpha-glucosidase (Oryza sativa, rice) (UniProt Q653V4); assay: Counterscreen for Glucocerebrosidase Inhibitors: qHTS Assay for Rice alpha-Glucosidase at pH 5.0 (AID 997); conditions: rice alpha-glucosidase enzyme activity; series mostly up to 76.9 µM;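 further: 0% = full activity with enzyme and -100% = basal without enzyme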
Method in brief: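 Rice alpha-glucosidase (4 nM final) with 400 uM 4-methylumbelliferyl-alpha-D-glucopyranoside in citrate buffer pH 5.0, 20 min at room temperature, stopped at pH 10; fluorescence 365/440 nm, compounds 0.7 nM–77 uM, AC50 from Hill fits.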

[7] = qHTS Assay for Lipid Storage Modulators (AID 1519; calls by dose curve); conditions: Drosophila S3 cells, BODIPY lipid droplet/cell ratio, laser cytometry, cells loaded with oleic acid; for activity change, negative = inhibition: at 25.7 µM (top of the series)
Method in brief: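 Cells seeded at 5,000 per well were treated with compounds over a concentration series and loaded with oleic acid (400 uM, as added). Lipid droplet fluorescence (488 nm excitation, 500-530 nm channel) was read by laser-scanning cytometry and normalized to 20 uM Triacsin C.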

[8] = target: ATP-dependent 6-phosphofructokinase (Trypanosoma brucei brucei) (UniProt O15648); assay: qHTS Assay to Find Inhibitors of T. brucei phosphofructokinase: hit validation (AID 492961);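 further: luminescence reports ADP formed as PFK phosphorylates fructose-6-phosphate with ATP; on the % scale 0 is the no-effect control and ±100 the full control effect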; conditions: T. brucei PFK, ADP-Glo luminescence; series mostly up to 24.3 µM
Chain of ATP-dependent 6-phosphofructokinase (Trypanosoma brucei brucei) (O15648 whole entry, looked up): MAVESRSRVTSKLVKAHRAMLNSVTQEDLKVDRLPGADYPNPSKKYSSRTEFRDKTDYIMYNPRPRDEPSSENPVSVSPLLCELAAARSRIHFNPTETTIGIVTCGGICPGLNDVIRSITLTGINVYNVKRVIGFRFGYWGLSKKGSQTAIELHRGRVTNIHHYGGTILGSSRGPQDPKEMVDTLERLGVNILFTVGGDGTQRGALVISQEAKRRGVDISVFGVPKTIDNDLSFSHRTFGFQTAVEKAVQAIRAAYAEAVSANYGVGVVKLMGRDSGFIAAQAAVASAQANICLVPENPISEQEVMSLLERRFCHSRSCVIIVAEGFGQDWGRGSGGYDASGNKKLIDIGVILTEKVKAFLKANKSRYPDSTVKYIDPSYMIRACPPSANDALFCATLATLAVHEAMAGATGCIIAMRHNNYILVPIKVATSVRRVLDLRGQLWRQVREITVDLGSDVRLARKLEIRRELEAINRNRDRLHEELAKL
Method in brief: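 PFK 1.25 nM, F6P 0.5 mM, ATP 0.1 mM, MgCl2 5 mM, 0.1 M TEA pH 8.0, Tween20 0.01%, BSA 0.1%; 45 min RT. ADP-Glo two-step detection, luminescence. qHTS titration; curve fitting with curve-class categorization.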

[9] = target: Ubiquitin carboxyl-terminal hydrolase 1 (Homo sapiens) (UniProt O94782); assay: Inhibitors of USP1/UAF1: Pilot qHTS (AID 504865); conditions: purified USP1/UAF1, Ub-rhodamine cleavage fluorescence; series mostly up to 54.9 µM;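 further: rhodamine fluorescence freed from ubiquitin-rhodamine substrate followed over time; top concentration of the series differs between compounds; on the % scale 0 is the no-effect control and ±100 the full control effect; nearly all actives have a fitted effect of over 35% in size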
Chain of Ubiquitin carboxyl-terminal hydrolase 1 (Homo sapiens) (O94782 whole entry, looked up): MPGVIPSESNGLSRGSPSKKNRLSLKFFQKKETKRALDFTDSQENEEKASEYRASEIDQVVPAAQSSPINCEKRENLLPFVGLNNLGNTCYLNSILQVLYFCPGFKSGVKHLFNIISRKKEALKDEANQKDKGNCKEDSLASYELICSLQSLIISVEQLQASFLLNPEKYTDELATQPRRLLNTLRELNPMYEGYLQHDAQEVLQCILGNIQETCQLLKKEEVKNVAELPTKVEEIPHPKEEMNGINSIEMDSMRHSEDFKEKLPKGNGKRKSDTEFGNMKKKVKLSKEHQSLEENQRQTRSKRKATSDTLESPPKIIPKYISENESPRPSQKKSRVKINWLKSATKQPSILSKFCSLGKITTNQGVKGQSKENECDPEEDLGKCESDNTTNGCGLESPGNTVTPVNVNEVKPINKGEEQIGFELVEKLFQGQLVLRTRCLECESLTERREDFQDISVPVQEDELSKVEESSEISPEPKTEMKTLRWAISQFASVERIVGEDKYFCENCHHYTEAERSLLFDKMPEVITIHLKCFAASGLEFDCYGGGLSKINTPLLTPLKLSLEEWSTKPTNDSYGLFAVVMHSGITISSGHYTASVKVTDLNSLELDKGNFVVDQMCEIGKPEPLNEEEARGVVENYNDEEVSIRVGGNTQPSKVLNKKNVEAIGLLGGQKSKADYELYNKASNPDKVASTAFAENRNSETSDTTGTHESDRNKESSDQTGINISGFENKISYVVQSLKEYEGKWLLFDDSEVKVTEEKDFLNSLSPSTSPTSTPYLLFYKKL
Method in brief: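 Enzyme-free wells gave the negative control, while test wells held 1nM USP1/UAF1 preincubated with compound for 15 min at room temperature. Ub-Rho at 150nM final started the reaction, and fluorescence at 480/540 nm was recorded kinetically.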

[10] = target: Luciferin 4-monooxygenase (Photinus pyralis) (UniProt P08659); assay: Biochemical firefly luciferase enzyme assay for NPC (AID 624030);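 further: purified P. pyralis luciferase at 10 nM with luciferin and ATP substrate; 0% = DMSO and -100% = full luciferase inhibition by PTC124 control; nearly all actives have a fitted effect of over 70% in size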; conditions: purified P. pyralis luciferase, luminescence, 5 min; series mostly up to 58.6 µM
Chain of Luciferin 4-monooxygenase (Photinus pyralis) (P08659 whole entry, looked up): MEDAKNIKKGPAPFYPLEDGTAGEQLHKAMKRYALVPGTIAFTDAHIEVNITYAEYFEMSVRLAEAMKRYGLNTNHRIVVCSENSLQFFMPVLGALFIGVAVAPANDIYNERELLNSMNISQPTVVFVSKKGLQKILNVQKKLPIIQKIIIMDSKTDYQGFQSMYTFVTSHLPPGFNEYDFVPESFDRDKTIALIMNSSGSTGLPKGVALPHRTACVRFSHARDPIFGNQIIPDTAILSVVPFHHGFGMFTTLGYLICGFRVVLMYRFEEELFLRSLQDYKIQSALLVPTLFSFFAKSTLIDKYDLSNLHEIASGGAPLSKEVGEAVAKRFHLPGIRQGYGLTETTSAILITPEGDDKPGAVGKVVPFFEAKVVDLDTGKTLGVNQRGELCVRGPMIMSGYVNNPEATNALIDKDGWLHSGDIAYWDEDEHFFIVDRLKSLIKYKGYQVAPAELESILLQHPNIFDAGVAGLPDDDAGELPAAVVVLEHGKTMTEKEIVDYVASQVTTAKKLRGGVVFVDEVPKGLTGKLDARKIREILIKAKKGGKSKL
Method in brief: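 Counter-screen for direct inhibition of the luciferase enzyme by approved-drug library compounds, run at 10 nM enzyme in 50 mM Tris acetate (final). Luminescence was read within 5 min of enzyme-buffer addition and normalized to PTC124 versus DMSO (0%).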

[11] = qHTS profiling for inhibitors of Plasmodium falciparum proliferation (AID 504749);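 further: 0% = DMSO vehicle and full inhibition = artemisinin control; nearly all actives have a fitted effect of over 60% in size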; conditions: P. falciparum in erythrocytes, SYBR Green DNA, 72 h, at 12.8 µM (top of the series)
Method in brief: (§1)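 P. falciparum-infected erythrocytes (0.3% parasitemia, 2.5% hematocrit final) were exposed to compounds for 72 h at 37 C in 5% CO2, then lysed with SYBR Green buffer overnight at room temperature; parasite DNA fluorescence was normalized to artemisinin and DMSO controls.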

[12] = test system: CP238; assay: as above; conditions: P. falciparum in erythrocytes, SYBR Green DNA, 72 h; series mostly up to 12.8 µM
Method in brief: as §1

[13] = test system: CP250; assay: as above; conditions: P. falciparum in erythrocytes, SYBR Green DNA, 72 h; series mostly up to 12.8 µM
Method in brief: as §1

[14] = test system: CP262; assay: as above; conditions: P. falciparum in erythrocytes, SYBR Green DNA, 72 h; series mostly up to 12.8 µM
Method in brief: as §1

[15] = test system: CP265; assay: as above; conditions: P. falciparum in erythrocytes, SYBR Green DNA, 72 h; series mostly up to 12.8 µM
Method in brief: as §1

[16] = test system: FAB9; assay: as above; conditions: P. falciparum in erythrocytes, SYBR Green DNA, 72 h; series mostly up to 12.8 µM
Method in brief: as §1

[17] = NFAT Signaling Pathway (AID 444; active means well fitted curve in either direction with a large enough effect, not every such curve was filed as active); conditions: Jurkat NFAT-bla M1, carbachol, beta-lactamase ratio, 5 h; at 7.69 µM (top of the series) unless noted
Method in brief: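 Jurkat cells carrying an NFAT-driven β-lactamase reporter and co-transfected muscarinic M1 receptor were treated with compound plus carbachol (1 uM final, an EC50 level) for 5 h at 37 °C. CCF4 loading followed for 1 h at RT; 460/530 nm ratio gave %activity.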

[18] = target: Glucocorticoid receptor (Homo sapiens) (UniProt P04150); assay: GR-GFP Redistribution (AID 450;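 active means compounds whose dose series gives a full or clear partial fitted curve of increased nuclear translocation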; further: potency means the concentration at half of the fitted maximal effect); conditions: U2OS GR-GFP nuclear translocation, laser cytometry, 2 h
Chain of Glucocorticoid receptor (Homo sapiens) (P04150 whole entry, looked up, the tested form may be a part): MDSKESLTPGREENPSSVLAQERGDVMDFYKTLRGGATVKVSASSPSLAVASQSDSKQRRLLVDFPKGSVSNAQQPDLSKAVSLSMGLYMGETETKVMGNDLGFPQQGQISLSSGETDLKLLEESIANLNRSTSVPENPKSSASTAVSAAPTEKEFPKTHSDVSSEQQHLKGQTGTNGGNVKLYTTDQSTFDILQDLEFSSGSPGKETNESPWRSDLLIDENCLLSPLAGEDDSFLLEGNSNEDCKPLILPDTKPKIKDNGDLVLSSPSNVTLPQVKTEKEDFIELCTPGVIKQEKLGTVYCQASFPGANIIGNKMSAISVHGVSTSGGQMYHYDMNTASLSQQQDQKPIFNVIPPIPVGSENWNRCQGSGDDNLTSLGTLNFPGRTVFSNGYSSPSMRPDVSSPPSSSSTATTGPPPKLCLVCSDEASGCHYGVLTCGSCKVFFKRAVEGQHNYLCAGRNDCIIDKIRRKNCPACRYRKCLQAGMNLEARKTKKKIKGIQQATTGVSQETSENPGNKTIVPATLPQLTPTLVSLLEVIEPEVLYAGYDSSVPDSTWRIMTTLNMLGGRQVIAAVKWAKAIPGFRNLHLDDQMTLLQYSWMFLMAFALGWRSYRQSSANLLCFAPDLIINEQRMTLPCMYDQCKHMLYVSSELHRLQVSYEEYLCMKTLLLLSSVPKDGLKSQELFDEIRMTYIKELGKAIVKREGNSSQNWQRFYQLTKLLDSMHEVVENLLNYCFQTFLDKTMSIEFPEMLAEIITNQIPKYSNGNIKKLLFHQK

[19] = target: Glucocorticoid receptor (Homo sapiens) (UniProt P04150); assay: GR-EFC Redistribution (AID 451; calls by dose curve; further: potency means the concentration at half of the fitted maximal effect); conditions: CHO-K1 GR-EFC translocation, beta-gal luminescence, 2 h
Method in brief: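 CHO-K1 cells stably expressing nuclear-localized β-gal enzyme acceptor and GR fused C-terminally to the enzyme donor fragment; ligand-driven nuclear translocation restores β-gal by complementation. Compounds titrated up to 46 uM final, 2 h at 37 °C; luminescence read.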

[20] = test system: AS120; assay: qHTS profiling for inhibitors of Plasmodium falciparum proliferation (AID 504749);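 further: 0% = DMSO vehicle and full inhibition = artemisinin control; nearly all actives have a fitted effect of over 60% in size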; conditions: P. falciparum in erythrocytes, SYBR Green DNA, 72 h; series mostly up to 28.7 µM
Method in brief: as §1

[21] = measured here: cell count channel max response
[22] = measured here: lipid channel max response
[23] = at 7.69 µM (top of the series) unless noted

C[C@@H](CN(C)C)CN1c2ccccc2CCc2ccccc21
inactive: Potency [2] | activity, negative = inhibition ([3]; at 17.2 µM (top of the series)) 1.59% | activity, negative = inhibition ([3]; at 38 µM (top of the series)) -7% | Potency [4] | Potency [5] | outcome [6] | activity change, negative = inhibition [7] -5.99% | outcome [8] | Potency [9] | outcome [10] | activity, negative = inhibition ([11]; parasite line A) -6.2% | Potency [12] | Potency [13] | Potency [14] | Potency [15] | Potency [16]
-11.8%: max response [7, 21]
active: activity change, negative = inhibition ([1]; at 17.2 µM (top of the series)) 77.9% [activator] | activity change, negative = inhibition ([1]; at 38 µM (top of the series)) 90.9% [activator]
-16.4%: max response [7, 22]

C[n+]1ccccc1/C=N\O
-5.77%: max response [7, 21]
inactive: activity change, negative = inhibition [1, 23] 1.66% [at 17.2 µM] | Potency [2] | activity change, negative = inhibition [17] 3.73% [at 17.2 µM] | activity, negative = inhibition [3, 23] 2.75% [at 17.2 µM] | Potency [18] > 20.6 µM | Potency [19] > 20.6 µM | Potency [4] | Potency [5] | activity change, negative = inhibition [7] -1.41% | outcome [8] | outcome [10] | activity, negative = inhibition ([11]; parasite line A) 14% | activity, negative = inhibition ([11]; parasite line B) 8.58% | Potency [20] | Potency [12] | Potency [13] | Potency [14] | Potency [15] | Potency [16]
-7.21%: max response [7, 22]

CC(=O)Nc1c(I)c(C(=O)N[C@H]2[C@@H](O)[C@H](O)[C@H](CO)O[C@@H]2O)c(I)c(N(C)C(C)=O)c1I
-8.07%: max response [7, 21]
-5.12%: max response [7, 22]
inactive: activity change, negative = inhibition [1, 23] 9.89% [at 17.2 µM] | Potency [2] | activity change, negative = inhibition [17] -0.843% [at 17.2 µM] | activity, negative = inhibition [3, 23] -3.76% [at 17.2 µM] | Potency [18] > 20.6 µM | Potency [19] > 20.6 µM | Potency [4] | Potency [5] | activity change, negative = inhibition [7] -0.4% | outcome [8] | Potency [9] | outcome [10] | activity, negative = inhibition ([11]; parasite line A) 8.5% | activity, negative = inhibition ([11]; parasite line B) 4.91% | Potency [20] | Potency [12] | Potency [13] | Potency [14] | Potency [15] | Potency [16]

CN(C)CC[C@H](c1ccc(Br)cc1)c1ccccn1
inactive: activity change, negative = inhibition ([1]; at 17.2 µM (top of the series)) 0.671% | activity change, negative = inhibition ([1]; at 38 µM (top of the series)) 15.7% and 25.3% | Potency [2] | activity, negative = inhibition ([3]; at 17.2 µM (top of the series)) -5.49% | activity, negative = inhibition ([3]; at 38 µM (top of the series)) -29.8% | Potency [4] | Potency [5] | outcome [6] | activity change, negative = inhibition [7] -2.32% | Potency [9]
-5.95%: max response [7, 22]
-4.35%: max response [7, 21]

CN(C)CC[C@@H](c1ccccc1)c1ccccn1
inactive: activity change, negative = inhibition ([1]; at 17.2 µM (top of the series)) 4.02% | activity change, negative = inhibition ([1]; at 38 µM (top of the series)) 8.55% | Potency [2] | activity, negative = inhibition ([3]; at 17.2 µM (top of the series)) 8.97% | activity, negative = inhibition ([3]; at 38 µM (top of the series)) 22.6% | Potency [18] > 46 µM and > 20.6 µM | Potency [19] > 46 µM and > 20.6 µM | Potency [4] | Potency [5] | outcome [6] | activity change, negative = inhibition [7] 1.47% | Potency [9]
2.03%: max response [7, 22]
1.01%: max response [7, 21]
